Inconclusive results are not listed. Calls of active or inactive are those of the source. Calls come from the whole dose curve; as a rule, active = well fitted curve in the direction sought with a large enough effect; inconclusive = small, poorly fitted or top-dose-only effect, or another doubt; inactive = no such curve, though single readings can be large; an effect the other way counts as inactive or inconclusive. Numbered stars: 1 amine (or outer) side, 2 acyl side, 3 side chain; on linkers, the order of the positions; unused ones are H or OH. Bridge positions count the residues as written; N and C are the ends. Square brackets hold non-standard residues; d marks the D form. Peptide text beside a SMILES is read from it. I, II: the chains in the order shown. Actinocin(9to1) = Cc1c2oc3c(C)ccc(C(=O)[*:1])c3nc-2c(C(=O)[*:2])c(N)c1=O; NMeV = CN[C@H](C(=O)O)C(C)C; Sar = CNCC(=O)O
Tests used:
[1] = qHTS of pediatric cancer cell lines to identify multiple opportunities for drug repurposing: Primary screen for TC32 cells (AID 1347089); note: nearly all actives have a fitted effect of over 60% in size; note: potency is the fitted concentration of half-maximal effect
Summary of the method: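 Measured quantity: luminescence from CellTiter-Glo, reflecting metabolically active TC32 cells following 48 h of compound. Curves came straight from multi-point titrations, with 8 or 11 points in primary and 11 in confirmatory screening.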

[2] = qHTS of pediatric cancer cell lines to identify multiple opportunities for drug repurposing: Primary screen for DAOY cells (AID 1347090); note: nearly all actives have a fitted effect of over 55% in size; note: potency is the fitted concentration of half-maximal effect
Summary of the method: (§1)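 Cell viability, CellTiter-Glo luminescence; 500-1,000 cells/well, 8- or 11-point titration, 48 h compound exposure at 37 degrees C, 5% CO2. Controls: DMSO neutral, bortezomib 2.3 µM final as positive.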

[3] = qHTS of pediatric cancer cell lines to identify multiple opportunities for drug repurposing: Primary screen for SJ-GBM2 cells (AID 1347091); note: potency is the fitted concentration of half-maximal effect
Summary of the method: as §1

[4] = qHTS of pediatric cancer cell lines to identify multiple opportunities for drug repurposing: Primary screen for SK-N-MC cells (AID 1347093); note: potency is the fitted concentration of half-maximal effect
Summary of the method: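 Metabolically active cells were quantified by ATP-dependent luminescence (CellTiter-Glo, 15 min at room temperature) following 48 h treatment. Cells had been plated at 500-1,000 per well and settled for 5 h beforehand.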

[5] = qHTS of pediatric cancer cell lines to identify multiple opportunities for drug repurposing: Primary screen for BT-37 cells (AID 1347094); note: potency is the fitted concentration of half-maximal effect
Summary of the method: (§2)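 Viability was measured as metabolically active cells after 48 hours of treatment, read by CellTiter-Glo luminescence. Compounds were tested at multiple final concentrations, giving concentration-response curves.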

[6] = qHTS of pediatric cancer cell lines to identify multiple opportunities for drug repurposing: Primary screen for NB-EBc1 cells (AID 1347095); note: potency is the fitted concentration of half-maximal effect
Summary of the method: as §2

[7] = qHTS of pediatric cancer cell lines to identify multiple opportunities for drug repurposing: Primary screen for Saos-2 cells (AID 1347097); note: nearly all actives have a fitted effect of over 40% in size; note: potency is the fitted concentration of half-maximal effect
Summary of the method: as §2

[8] = qHTS of pediatric cancer cell lines to identify multiple opportunities for drug repurposing: Primary screen for SK-N-SH cells (AID 1347098); note: nearly all actives have a fitted effect of over 65% in size; note: potency is the fitted concentration of half-maximal effect
Summary of the method: (§3)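 Cells (500-1,000/well) rested 5 h, then received compounds for 48 h; metabolically active cells were measured by CellTiter-Glo luminescence. Final concentrations spanned up to 46 µM (MIPE, 11-point) or 0.59 nM-46 µM (NPC, 8-point) in primary screens, 11-point in follow-ups.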

[9] = qHTS of pediatric cancer cell lines to identify multiple opportunities for drug repurposing: Primary screen for NB1643 cells (AID 1347099); note: nearly all actives have a fitted effect of over 50% in size; note: potency is the fitted concentration of half-maximal effect
Summary of the method: as §2

[10] = qHTS of pediatric cancer cell lines to identify multiple opportunities for drug repurposing: Primary screen for LAN-5 cells (AID 1347100); note: potency is the fitted concentration of half-maximal effect
Summary of the method: as §3

[11] = qHTS of pediatric cancer cell lines to identify multiple opportunities for drug repurposing: Primary screen for Rh18 cells (AID 1347102); note: nearly all actives have a fitted effect of over 65% in size; note: potency is the fitted concentration of half-maximal effect
Summary of the method: as §3

[12] = qHTS of pediatric cancer cell lines to identify multiple opportunities for drug repurposing: Primary screen for RD cells (AID 1347104); note: nearly all actives have a fitted effect of over 55% in size; note: potency is the fitted concentration of half-maximal effect
Summary of the method: as §2

[13] = qHTS of pediatric cancer cell lines to identify multiple opportunities for drug repurposing: Primary screen for MG 63 (6-TG R) cells (AID 1347105); note: nearly all actives have a fitted effect of over 50% in size; note: potency is the fitted concentration of half-maximal effect
Summary of the method: as §2

[14] = qHTS of pediatric cancer cell lines to identify multiple opportunities for drug repurposing: Primary screen for control Hh wild type fibroblast cells (AID 1347106);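 note: series mostly up to about 46 µM; a drop in luminescence marks cytotoxicity and a rise apparent proliferation; nearly all actives have a fitted effect of over 55% in size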
Summary of the method: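 Cells (500-1,000/well) in growth media were settled 5 h at 37 degrees C, then given compounds for 48 h. Viability was read as CellTiter-Glo luminescence. Primary runs used MIPE at 11 points (0.78 nM-46 µM) and NPC at 8 points (0.59 nM-46 µM); follow-ups used 11 points.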

[15] = qHTS of pediatric cancer cell lines to identify multiple opportunities for drug repurposing: Primary screen for OHS-50 cells (AID 1347103); note: nearly all actives have a fitted effect of over 40% in size; note: potency is the fitted concentration of half-maximal effect
Summary of the method: as §3

[16] = qHTS of pediatric cancer cell lines to identify multiple opportunities for drug repurposing: Primary screen for U-2 OS cells (AID 1347096); note: nearly all actives have a fitted effect of over 50% in size
Summary of the method: as §3

[17] = qHTS of pediatric cancer cell lines to identify multiple opportunities for drug repurposing: Primary screen for BT-12 cells (AID 1347101); note: nearly all actives have a fitted effect of over 25% in size; note: potency is the fitted concentration of half-maximal effect
Summary of the method: as §3

[18] = qHTS of pediatric cancer cell lines to identify multiple opportunities for drug repurposing: Primary screen for A673 cells (AID 1347092); note: potency is the fitted concentration of half-maximal effect; nearly all actives have a fitted effect of over 45% in size
Summary of the method: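 Cells are plated, rested 5 h, dosed by pintool, incubated 48 h, then lysed with CellTiter-Glo and read by luminescence. DMSO is the neutral control; bortezomib at 2.3 uM final is the positive control.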

Measured: Potency

C[C@]12CC[C@H]3[C@@H](CCC4=CC(=O)CC[C@@]43C)[C@@H]1CC[C@@H]2C(=O)CO
not listed: [15] | [16] | [17] | [18]
inactive: all other assays above

CCN1CCN(c2cc3c(cc2F)c(=O)c(C(=O)O)cn3C2CC2)CC1
not listed: [14] | [16] | [17] | [18]
inactive: all other assays above

C[C@H](CCC(=O)O)[C@H]1CC[C@H]2[C@@H]3C(=O)C[C@@H]4CC(=O)CC[C@]4(C)[C@H]3CC(=O)[C@]12C
not listed: [6] | [17] | [18]
inactive: all other assays above

CC1=C(C(=O)O)N2C(=O)[C@@H](NC(=O)[C@H](N)c3ccc(O)cc3)[C@H]2SC1
not listed: [4] | [16] | [18]
inactive: all other assays above

C=C1C[C@H]2[C@@H]3C=C(C)C4=CC(=O)CC[C@]4(C)[C@H]3CC[C@]2(C)[C@@]1(OC(C)=O)C(C)=O
active: [15] 30.9 µM
not listed: [4] | [6] | [10] | [16] | [17] | [18]
inactive: all other assays above

O=C(Nc1ccc(Oc2ccc(Cl)cc2)c(Cl)c1)c1cc(I)cc(I)c1O
inactive: [1] | [2] | [5] | [16] | [17] | [11] | [14]
active: [3] 15 µM | [6] 26.6 µM

CC(C)N=C(N)/N=C(\N)Nc1ccc(Cl)cc1
inactive: [1] | [2] | [3] | [5] | [6] | [16] | [9] | [10] | [13] | [14]

NCCCC[C@H](N[C@@H](CCc1ccccc1)C(=O)O)C(=O)N1CCC[C@H]1C(=O)O
not listed: [6] | [18]
inactive: all other assays above

CC(C)NC[C@@H](O)COc1cccc2ccccc12
active: [12] 26.6 µM
not listed: [4] | [7] | [15] | [16] | [18]
inactive: all other assays above

CC(=O)O[C@]1(C(C)=O)CC[C@H]2[C@@H]3C[C@H](C)C4=CC(=O)CC[C@]4(C)[C@H]3CC[C@@]21C
active: [4] 33.5 µM | [15] 24.6 µM
not listed: [7] | [8] | [10] | [12] | [17] | [18]
inactive: all other assays above

Cc1cccc(C)c1NC(=O)CN1CCN(CCCC(c2ccc(F)cc2)c2ccc(F)cc2)CC1
active: [3] 21.1 µM
not listed: [6] | [10] | [14] | [15] | [18]
inactive: all other assays above

CNCC[C@@H](Oc1ccccc1C)c1ccccc1
not listed: [7] | [15] | [18]
inactive: all other assays above

O=C1OCCN1/N=C/c1ccc([N+](=O)[O-])o1
not listed: [8] | [18]
inactive: all other assays above

CCCCCC=CCC=CCCCCCCCC(=O)OCC
not listed: [4] | [6] | [7] | [8] | [18]
inactive: all other assays above

CCN(CC)C(=O)N1CCN(C)CC1
not listed: [16] | [18]
inactive: all other assays above

CN1CCN(CCCN2c3ccccc3Sc3ccc(S(=O)(=O)N(C)C)cc32)CC1
inactive: [1] | [2] | [6] | [16] | [9] | [14]
active: [3] 18.8 µM | [8] 15.4 µM | [11] 23.7 µM | [15] 24.6 µM

O=C(N/N=C/c1ccccc1O)c1ccncc1
active: [1] 23.6 µM | [2] 4.22 µM | [5] 11 µM | [6] 18.8 µM | [9] 3.35 µM | [10] 2.99 µM | [17] 6.17 µM | [15] 5.5 µM | [13] 6.68 µM

Cc1c2oc3c(C)ccc(C(=O)N[C@@H]4C(=O)N[C@H](C(C)C)C(=O)N5CCC[C@H]5C(=O)N(C)CC(=O)N(C)[C@@H](C(C)C)C(=O)O[C@@H]4C)c3nc-2c(C(=O)N[C@@H]2C(=O)N[C@H](C(C)C)C(=O)N3CCC[C@H]3C(=O)N(C)CC(=O)N(C)[C@@H](C(C)C)C(=O)O[C@@H]2C)c(N)c1=O (I: T[dV]P[Sar][NMeV] / II: T[dV]P[Sar][NMeV]; ester I:1-I:C, II:1-II:C; linker I:N-II:N via Actinocin(9to1))
inactive: [6] | [10]
active: [1] 0.0149 µM | [2] 0.0211 µM | [18] 0.0042 µM | [4] 0.0027 µM | [5] 0.0028 µM | [7] 0.0841 µM | [8] 0.0034 µM | [17] 0.0069 µM | [15] 0.0347 µM | [12] 0.0133 µM | [13] 0.0335 µM

Reference: PubChem BioAssay (NCATS)
